Among the data in PubChem BioAssay (Tox21) are Potency, outcome and max response values, retold here.

Assay [1] is described as follows: qHTS RealTime-Glo MT Cell Viability Assay in HepG2 cells - 40 hour (AID 1224870). Note: nearly all actives have a fitted effect of over 50% in size. Note: potency is the fitted concentration of half-maximal effect. The essentials:
(§1)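 HepG2 cells (600/well) mixed with RealTime-Glo MT reagent, settled 5 h at 37 C/5% CO2 before compound addition. Nonlytic NanoLuc luminescence from viable-cell prosubstrate reduction read repeatedly during 40 h treatment at 37 C.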

Assay [2] can be described thus: qHTS RealTime-Glo MT Cell Viability Assay in HEK293 cells - 16 hour (AID 1224872). Note: nearly all actives have a fitted effect of over 50% in size. Note: potency is the fitted concentration of half-maximal effect. The essentials:
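HEK293 cells seeded with NanoLuc/prosubstrate reagent, rested 5 h at 37 C, then dosed and kept at 37 C up to 40 h. Nonlytic real-time luminescence from viable cells read at 0, 8, 16, 24, 32 and 40 h.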

The nature of assay [3]: qHTS RealTime-Glo MT Cell Viability Assay in HepG2 cells - 8 hour (AID 1224873). Note: nearly all actives have a fitted effect of over 55% in size. The essentials: as §1
On the technique in general: In qHTS, concentration-response curves come from the screen itself.

The nature of assay [4]: qHTS RealTime-Glo MT Cell Viability Assay in HEK293 cells - 40 hour (AID 1224874). Note: nearly all actives have a fitted effect of over 50% in size. Note: potency is the fitted concentration of half-maximal effect. Conditions: RealTime-Glo luminescence; max response: hits give low values. The essentials:
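Nonlytic bioluminescent viability monitoring. HEK293 at 600 cells/well with reagent; 5 h settle; compound transfer by pintool; plates held at 37 C and read at set time points.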

Assay [5] is described as follows: A CellTox Green Cytotoxicity Assay to monitor cytotoxicity in HEK293 cells - 24 hour (AID 1224875). Note: series mostly up to about 77 µM; nearly all actives have a fitted effect of over 45% in size. A digest of the protocol:
(§2)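 Cytotoxicity was tracked continuously in HEK293 cells by a DNA-binding dye excluded from viable cells. Compounds were transferred in DMSO 5 h after seeding; fluorescence was recorded at intervals up to 40 h.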

A short description of assay [6]: A CellTox Green Cytotoxicity Assay to monitor cytotoxicity in HepG2 cells - 16 hour (AID 1224876). Note: nearly all actives have a fitted effect of over 45% in size. Note: potency is the fitted concentration of half-maximal effect. A digest of the protocol:
(§3)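 Real-time, homogeneous cytotoxicity readout: dead-cell DNA staining by CellTox Green in HepG2 monolayers, fluorescence measured at timed intervals up to 40 h of continuous compound exposure.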

Assay [7] is described as follows: qHTS RealTime-Glo MT Cell Viability Assay in HepG2 cells - 32 hour (AID 1224877). Note: nearly all actives have a fitted effect of over 55% in size. A digest of the protocol:
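HepG2 cells (600/well) were dispensed with RealTime-Glo reagents, incubated 5 h at 37 °C, then treated with compounds in DMSO for up to 40 h. Nonlytic NanoLuc luminescence reflecting viable cells was read at each stated time point.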

The nature of assay [8]: A CellTox Green Cytotoxicity Assay to monitor cytotoxicity in HepG2 cells - 40 hour (AID 1224879). Note: nearly all actives have a fitted effect of over 40% in size. Note: potency is the fitted concentration of half-maximal effect. The essentials: as §3
Assay [9] can be described thus: A CellTox Green Cytotoxicity Assay to monitor cytotoxicity in HepG2 cells - 24 hour (AID 1224878). Note: nearly all actives have a fitted effect of over 45% in size. Note: potency is the fitted concentration of half-maximal effect. The essentials: as §3
Assay [10] in a line: A CellTox Green Cytotoxicity Assay to monitor cytotoxicity in HEK293 cells - 40 hour (AID 1224871). Note: nearly all actives have a fitted effect of over 45% in size. The essentials: as §2

Results filed as inconclusive are left out. Unmarked numbers belong to inactive results. Activity calls are given as the source filed them. Calls come from the whole dose curve; as a rule, active = well fitted curve in the direction sought with a large enough effect in the repeat runs; inconclusive = weak or mixed curves; inactive = no such curve, though single readings can be large; an effect the other way counts as inactive or inconclusive.
% is set by controls: 0 for no effect and ±100 for the full control effect.

Take `Cc1ccc(Nc2ccc(O)c3c2C(=O)c2ccccc2C3=O)cc1`: the Potency result in [1], in [2], in assay [5], in [6], in assay [7] and in assay [8] was “inactive” each time. For the same compound, the call in assay [3] was inactive. Further, the max response in assay [4] was 7.86%.

`CC(C)CCOC(=O)CC(C)C`: the Potency entry in assay [1], in assay [6], in assay [7], in assay [9] and in assay [8] was “inactive” in each case. The compound was called inactive in assay [3]. Further, in assay [4], the max response is 14.4%.

On to `CCCCC1CCCCC(=O)O1` (stereo not drawn), for which the Potency entry in assay [1], in assay [2], in assay [5], in assay [7], in assay [9] and in assay [8] was “inactive” throughout. The max response in [4] is 13.6%.

On to `CCN1CCCC(OC(=O)C(c2ccccc2)c2ccccc2)C1` (stereo not drawn), for which the Potency result in assay [1], in assay [2], in assay [6], in assay [7], in assay [9] and in [8] was “inactive” throughout. Moreover, the result in assay [3] was inactive. Further, the max response in assay [4] was 14.8%.

Regarding `CCN(CC)S(=O)(=O)c1ccc(C(=O)O)cc1`, the Potency result in [1], in assay [6], in [7] and in [8] was “inactive” throughout. The call in assay [3] was inactive.

As for `O=C1C(CCS(=O)c2ccccc2)C(=O)N(c2ccccc2)N1c1ccccc1` (stereo not drawn), the Potency entry in assay [1], in assay [2], in assay [5], in assay [7], in [9] and in assay [8] was “inactive” in each case. For the same compound, in [3], the compound was called inactive. Further, the max response in [4] is 1.04%.

With `CCCCCCCCCCC1CO1` (stereo not drawn), the Potency result in assay [1], in assay [5], in assay [6], in [7] and in assay [8] was “inactive” in each case. Further, in assay [3], the result was inactive. Further, the max response in assay [4] is 6.25%.

As for `Cn1cnc2c(=O)[nH]c(N)nc21`, the Potency entry in assay [1], in assay [2], in [5], in assay [6], in [7] and in assay [9] was “inactive” throughout. In assay [8], the Potency entry was “inactive”. Also, the max response in assay [4] is 15.1%.

With `CCCC(C)C(=O)O` (stereo not drawn), the Potency result in assay [1], in assay [5], in assay [6], in assay [7], in assay [9] and in [8] was “inactive” throughout. Moreover, the compound was called inactive in [3]. Also, the max response in assay [4] was -23.4%.

`[O-][N+](=Nc1ccccc1)c1ccccc1`: the Potency result in [1], in assay [2], in [6], in assay [7] and in assay [8] was “inactive” each time. The compound was classed as inactive in [3]. In addition, the max response in assay [4] is -1.34%.

As to `OCC(CO)(CO)COCC(CO)(CO)CO`, the Potency entry in assay [2], in assay [5], in assay [6], in assay [7], in assay [9] and in [8] was “inactive” each time. In assay [3], the result was inactive. The max response in assay [4] was 9.54%.

Turning to `CC(C)[N+](C)(C)CC(O)COc1cccc2ccccc12` (stereo not drawn), the Potency result in assay [10], in assay [2], in [5], in assay [6], in assay [9] and in [8] was “inactive” throughout. In [3], the call was inactive. In addition, in [4], the max response was 6.37%.

For `c1cc(CN2CCCCC2)cc(OCCCNc2nc3ccccc3s2)c1`, the Potency entry in assay [10] and in assay [5] was “inactive” each time. Further, the Potency in assay [2] is 9.52 µM (active); in assay [4], 9.52 µM (active); in assay [9], 26.8 µM (active); in assay [8] it was 23.9 µM (active). Also, the result in [3] was inactive.

Take `Cc1ccc(N)cc1[N+](=O)[O-]`: the Potency result in [1], in [2], in assay [5], in assay [7], in assay [9] and in [8] was “inactive” each time. In addition, in assay [3], the result was inactive. The max response in assay [4] is -16.8%.

Take `COc1cc(O)cc(O)c1`: the Potency result in assay [1], in [2], in assay [5], in assay [6], in assay [7] and in [9] was “inactive” throughout. For the same compound, the Potency entry in assay [8] is “inactive”. For the same compound, the max response in assay [4] is 2.03%.

`Fc1ccccc1-c1ccccc1`: the Potency entry in [1], in assay [6], in assay [7] and in [9] was “inactive” throughout. In addition, the max response in [4] is -21.5%.

Consider `C/C=C1\C(=O)C[C@H]2[C@@H]3CCC4=CC(=O)CC[C@]4(C)[C@H]3CC[C@]12C`, for which the Potency entry in [1], in assay [5], in assay [6], in assay [7], in assay [9] and in [8] was “inactive” each time. Besides, the compound was called inactive in assay [3]. For the same compound, the Potency in assay [4] was 21.4 µM (active).

With `CN(C)C(=O)C(CCN1CCC(O)(c2ccc(Cl)cc2)CC1)(c1ccccc1)c1ccccc1`, the Potency in assay [1] was 23.9 µM (active); in assay [2] it was 8.49 µM (active); in assay [4], 10.7 µM (active); in [6] it was 10.7 µM (active); in assay [8] it was 23.9 µM (active). In addition, in assay [3], the call was inactive.

Take `Cc1ncc(CSSCc2cnc(C)c(O)c2CO)c(CO)c1O`: the Potency result in assay [1], in assay [2], in assay [6], in [7], in [9] and in [8] was “inactive” throughout. Moreover, the compound was classed as inactive in assay [3]. Moreover, the max response in assay [4] was 5.83%.

With `c1ccc(SCCSc2ccccc2)cc1`, the Potency entry in assay [1], in assay [6], in assay [7], in assay [9] and in assay [8] was “inactive” throughout. In addition, the max response in assay [4] is 6.54%.

As for `COc1ccc2cc(C=O)ccc2c1`, the Potency entry in assay [1], in assay [2], in [5], in assay [7], in [9] and in assay [8] was “inactive” throughout. Besides, the call in assay [3] was inactive. Besides, the max response in assay [4] was 2.85%.

Regarding `COC(=O)C1=C(C)NC(C)=C(C(=O)OCC(C)=O)C1c1ccccc1[N+](=O)[O-]` (stereo not drawn), the Potency entry in assay [1], in [5], in assay [6], in [7], in assay [9] and in assay [8] was “inactive” throughout. Moreover, in [4], the max response is -9.05%.

In the case of `CCOC(=O)Cn1c(=O)sc2cccc(Cl)c21`, the Potency entry in assay [1], in assay [5], in assay [6], in [7], in assay [9] and in [8] was “inactive” in each case. The max response in [4] was -10.9%.

For `c1ccc(CCCc2ccccn2)cc1`, the Potency result in [1], in assay [2], in [6], in assay [7], in assay [9] and in assay [8] was “inactive” throughout. For the same compound, in [3], the result was inactive. Further, the max response in [4] was -0.97%.

As for `Cc1cc(C)cc(OCC2CNC(=O)O2)c1` (stereo not drawn), the Potency result in assay [1], in [2], in assay [5], in assay [6], in assay [7] and in assay [9] was “inactive” in each case. For the same compound, in assay [8], the Potency entry was “inactive”. Moreover, the max response in assay [4] was 2.49%.

Regarding `CCC(=O)c1cccc(Cl)c1`, the Potency entry in [1], in assay [2], in assay [5], in assay [7], in assay [9] and in assay [8] was “inactive” each time. The max response in assay [4] is 3.96%.

For `Cc1c(F)cc2c(=O)c(C(=O)O)cn3c2c1CCC3C` (stereo not drawn), the Potency result in assay [1], in assay [2], in assay [6], in [7], in assay [9] and in assay [8] was “inactive” each time. Besides, the result in assay [3] was inactive. Further, in [4], the max response is -0.802%.
